Screening results deposited in PubChem by National Center for Advancing Translational Sciences (NCATS).
In the library only some 9.3% were active in any assay of this set; here they are far more common.
Vaccinia mCherry = inhibitors of vaccinia virus infection (mCherry reporter signal); Vaccinia virus mCherry reporter infection, fluorescence; Potency, µM (highest dose often 36.5 µM), without a hit: top-dose activity change, negative = inhibition, most hits filed as inhibitors; 310,000 compounds, 0.63% hits; calls by dose curve; tested in A549 cells; note: potency is the fitted concentration of half-maximal effect; nearly all actives have a fitted effect of over 35% in size
Vaccinia Venus = inhibitors of vaccinia virus (Venus reporter); Vaccinia virus Venus reporter expression, fluorescence; Potency, µM (series often up to 36.5 µM), for inactives: top-dose activity change, negative = inhibition, actives largely listed as inhibitors; 330,000 compounds, 0.46% hits; calls by dose curve; tested in A549 cells; note: potency is the fitted concentration of half-maximal effect; nearly all actives have a fitted effect of over 30% in size
FMDV antiviral = blocks foot and mouth disease virus; FMDV antiviral cell-based qHTS; AID 1159524; Potency, µM (series often up to 57.9 µM), without a hit: at the top dose activity change, negative = inhibition, hits mostly inhibitors; 410,000 compounds, 1.2% hits; calls by dose curve; tested in HEK293T cells; note: read-out not given here; potency is the fitted concentration of half-maximal effect; nearly all actives have a fitted effect of over 45% in size
Sm TGR block = blocks Schistosoma mansoni thioredoxin glutathione reductase; purified TGR, DTNB reduction, TNB absorbance 405 nm; Potency, µM (titrated, usually from 114 µM), for inactives: at the top dose activity change, negative = inhibition, usual class: inhibitors; 360,000 compounds, 3% hits; AID 485364; note: potency is the fitted concentration of half-maximal effect; nearly all actives have a fitted effect of over 60% in size
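TGR 20 nM + NADPH 100 uM (dispensed conc.), cpd preinc 15 min RT; start with NADPH (500 uM addition) then DTNB (15 mM addition). Kinetic TNB absorbance, 405 nm filter. Four-parameter Hill fit across titration.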
HCV inhibitor = inhibitors of hepatitis C virus infection. Potency, µM (highest dose often 41.8 µM), without a hit: at the highest dose activity change, negative = inhibition, usual class: inhibitors. AID 651820. Huh7.5.1 HCVcc-Cre infection, luciferase reporter, 44 h. 340,000 compounds, 3.4% hits; note: potency is the fitted concentration of half-maximal effect
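Antiviral activity was scored by luciferase reporter output from cells infected with HCVcc-Cre (~0.5 moi) in presence of compound, 44 h infection period, cells seeded 1,000/well 4 h prior.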
HCMV inh = inhibitors of human cytomegalovirus. activity change, negative = inhibition, % at 57.5 µM. HFF cells, HCMV-luciferase reporter, 72 h; hits give low values. 410,000 compounds, 4.5% hits. AID 1259415; in the data active = activity change below about -60%; inconclusive = no clear call, values can overlap the other calls; inactive = above about -39%
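After 16 h attachment at 37C, HFF cells received test compound and HCMV-luciferase (1 PFU/cell); reporter luminescence read 72 h later, data normalized against buffer-only and known inhibitor Salinomycin.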
An asterisk follows results filed as active; i = inactive; ? = inconclusive; · = no result shown; ! = not active in a repeat; [ ] = remark or other dose. Unless noted, calls come from the whole dose curve; as a rule, active = well fitted curve in the direction sought with a large enough effect; inconclusive = small, poorly fitted or top-dose-only effect, or another doubt; inactive = no such curve, though single readings can be large; an effect the other way counts as inactive or inconclusive. % is set by controls: 0 for no effect and ±100 for the full control effect.

SMILES | Vaccinia mCherry | Vaccinia Venus | FMDV antiviral | Sm TGR block | HCV inhibitor | HCMV inh
CC(C)=CCCC(C)CN1CCC(N2CCC(C(=O)NC(C)C)CC2)CC1 (configuration not stated) | · | · | ? | -4.3% | 2.82µM* | -30.2
O=C(c1ccccn1)N1CCN(S(=O)(=O)c2ccccc2)CC1 | -1.7% | -7.2% | -16.8% | 1.3% | 6.5% | -94.2*
COc1ccc(/C=C/C(=O)Nc2cccc(S(=O)(=O)N3CCOCC3)c2)cc1OC | -5.7% | -23.3% | ? | -0.2% | ? | 4.3
O=C(CCCN1C(=O)c2cccc3cccc(c23)C1=O)N1CCN(c2ncccn2)CC1 | · | · | -8.2% | · | -22.0% | -66.2*
CC(=O)c1c(C)n(CCc2ccc(Cl)cc2)c2ccc(O)cc12 | -16.3% | -9.2% | -13.5% | 3.3% | 9.1% | -38.3
Cc1ccc(-n2nc(C(=O)c3ccccc3)n3c(=O)cc(-c4ccccc4)nc23)cc1 | · | -0.9% | -9.1% | 3.5% | -28.6% | -32.5
O=Cc1[nH]c2ccccc2c1N(C(=O)CCl)c1ccc([N+](=O)[O-])cc1 | -25.5% | -4.0% | -19.2% | 3.16µM* | ? | -101.1*
CNc1nc(-c2ccc3c(c2)CCN3C(=O)c2ccccc2F)cs1 | -20.8% | -28.3% | -7.5% | -31.2%[57.1 µM] | 11.2µM* | 50.2
N#Cc1c2c(c(=S)n(-c3ccccc3)c1N)CCCC2 | -5.3% | 18.8% | -22.1% | 39.8µM* | ? | 27.6
CN1CCN(C(=O)C2=NOC3(C2)C(=O)Nc2ccccc23)CC1 (configuration not stated) | -11.9% | -7.9% | -19.4% | · | · | 5.8
COC(=O)C1CN(C#N)N(c2ccc(Cl)cc2)C12c1ccccc1-c1ccccc12 (configuration not stated) | ? | ? | 3.55µM* | 5.62µM* | 3.98µM* | ·
O=[N+]([O-])c1nn(-c2ccc3c(c2)OCCO3)n(O)c1=NCCCO | -26.0% | -26.5% | 28.0% | -2.5% | 11.2µM* | 16.2
CCNC(=O)CC1C(=O)N(c2ccc(OC)cc2)C(=O)N1Cc1ccc(OC)cc1 (configuration not stated) | · | · | 19.4% | 2.2% | 6.3% | 53.7
COCCNC(=O)CN(Cc1ccc(OC)cc1)C(=O)CCC(=O)Nc1nccs1 | -22.1% | -16.1% | -4.7% | 6.8% | 17.0% | -25.2
C=CC[n+]1c(-c2ccc(OC)cc2)csc1NNC(=O)Nc1ccccc1 | -24.7% | -22.8% | · | 7.5% | 11.2µM* | ?
Cc1nc2cc(-c3ccccc3)sc2c(=O)n1N | -15.7% | -5.3% | 7.08µM* | 5.6% | -14.1% | -88.9*
Cc1cc(Nc2cccc(Cl)c2)nc2ccc(NC(=O)Cc3cccc(C(F)(F)F)c3)cc12 | -15.2% | -19.4% | -14.2% | 2.3% | · | -99.4*
CCN(CC)CCCN=Cc1c(O)n(CCc2ccc(OC)c(OC)c2)c(=O)[nH]c1=O | · | · | -21.3% | -2.2% | -5.8% | 3.0
COc1ccc(OC)c(NC(=O)CCNS(=O)(=O)c2cccc3nonc23)c1 | i | -14.2% | 17.2% | -6.4% | 13.2% | -21.7
CCOC(=O)C(C)n1cnc2scc(-c3ccc(C)cc3)c2c1=O (configuration not stated) | · | · | 7.7% | -27.1% | -11.8% | 11.3
C#CCNC(=O)C1=C[C@@H](c2cn(C(C)=O)c3ccccc23)C[C@@H](OCCCCO)O1 | i | -14.1% | -3.3% | 39.8µM* | -7.3%[8.37 µM] | -30.1
Cc1ccc(NC(=O)NCc2ccc3[nH]c(C)cc3c2)cc1 | -1.1% | 7.6% | 36.6% | -14.0% | ? | -84.2*
Cc1ccc(C)c(N2CCN(c3nc4ccc(C)cc4nc3-n3nc(C)cc3C)CC2)c1 | -8.0% | -8.5% | -3.3% | 0.2% | · | 5.6
CC(=O)Nc1ccc(-c2ccc(NC(C)=O)cc2)cc1 | i | -10.4% | 59.2% | -0.3% | 7.8% | 20.5
CCCC(=O)N1CCN(c2ccc(NC(=O)c3cc4ccccc4o3)cc2)CC1 | · | -16.2% | 25.1µM* | -4.8% | 10µM* | -7.3
SMILES | Vaccinia mCherry | Vaccinia Venus | FMDV antiviral | Sm TGR block | HCV inhibitor | HCMV inh
CSc1nc2nccc(/C=C\c3ccccc3)n2n1 | · | · | ? | -19.2% | ? | -106.0*
N#C/C(=C\c1ccccc1)c1nc(-c2cc3cc(Br)ccc3oc2=O)cs1 | -1.7% | 6.3% | -5.7% | 0.3% | · | 12.2
Cc1ccc(NC(=O)c2sc3nc4c(cc3c2N)CN(Cc2ccccc2)CC4)cc1 | ? | ? | -20.3% | 1.7% | · | -63.2*
CCCc1cc(=O)[nH]c(Nc2cc(C)cc(C)c2)n1 | -15.1% | -10.7% | -14.1% | 0.9% | · | 30.6
COc1ccc(S(=O)(=O)Nc2cccc(S(=O)(=O)N3CCCCCC3)c2)cc1 | -13.6% | -7.3% | 25.4% | -1.3% | 6.7% | 6.4
COc1ccc(Cc2nccc3cc(OC)c(OC)cc23)cc1OC | ? | ? | 17.8µM* | -0.4% | 3.16µM*! | -76.5*
COCCNC(=O)C1(C)CCCN(C(=O)c2ccc(C)c(F)c2)C1 (configuration not stated) | 37.8% | -1.6% | -12.4% | · | · | -31.6
C=CCn1cccc(/C=C/C(=O)c2ccc(C(C)(C)C)cc2)c1=S | ? | ? | 25.1µM* | -14.4% | 10µM* | 8.1
C=CCOc1ccccc1CN(C(=O)CCl)c1ccc2c(c1)OCO2 | i | -13.2% | ? | 8.91µM* | ? | -99.0*
Nc1cccc(O)c1 | -22.6% | -16.3% | -13.5% | 7.08µM* | 14.1% | -1.4
CCCN(CCC)CCCNC(=S)Nc1ccc2nc(N3CCCC3)cc(C)c2c1 | · | · | -13.1% | 44.7µM* | 10µM* | -81.2*
CN1CCN(CC#CCC(O)(c2ccccc2)C2CCCC2)CC1 (configuration not stated) | · | -8.4% | 11.4% | -30.4% | -21.1% | 27.5
O=C(COc1ccc(S(=O)(=O)N2CCCC2)cc1Cl)NC1CCCC1 | · | · | -27.2% | 3.9% | -5.6% | 47.1
Cc1nc2cc(C)c(C)cc2s1 | i | -8.7% | 10.0% | 0.7% | -0.2% | 10.8
Cc1ccc(OCCn2cccc2/C=C2/C(=O)NC(=O)N(Cc3ccco3)C2=O)cc1 | -7.9% | 5.3% | 15.9% | 14.1µM* | 10.5% | ?
CCCCn1c(N)c(N(CC(C)C)C(=O)C(C)SCc2nc3sc(C)c(C)c3c(=O)[nH]2)c(=O)[nH]c1=O (configuration not stated) | -8.3% | -1.3% | -10.8% | -17.3% | 17.3% | -19.2
CC(=O)Oc1c(Br)cc(N(C(C)=O)S(=O)(=O)c2ccccc2)c2ccccc12 | · | · | -2.0% | 3.55µM* | ? | -27.1
O=S(=O)(NCC(c1ccco1)N1CCCCC1)c1cccc(C(F)(F)F)c1 (configuration not stated) | · | · | -24.2% | -13.3% | ? | -11.3
CCOC(=O)c1ccc(CC2SC(N)=NC2=O)cc1 (configuration not stated) | -17.6% | -7.6% | 0.4% | 14.2% | 12.0% | 39.6
O=C(O)CCCCCNc1nc(=S)[nH]c2ccccc12 | · | · | 4.3% | -3.4% | 12.3% | 24.3
c1ccc(N2CCN(c3c4c(nc5ncnn35)CCC4)CC2)cc1 | · | · | ? | -0.3% | ? | -62.2*
